# Reference: PMC7862700, “An all-to-all approach to the identification of sequence-specific readers for epigenetic DNA modifications on cytosine”
# What was measured:
# Assay in all cases: DAPPL (digital affinity profiling via proximity ligation, sequencing); 10 mM Tris-HCl pH 7.5, 50 mM NaCl, 1 mM DTT, 4% glycerol, room temperature, 30 min; GST-TFs on glutathione beads, 16-mer random dsDNA library, 0.1% formaldehyde crosslink after washing; high values mean tight binding
# FLI1 = biological target: T1, FLI1 (Homo sapiens, UniProt Q01543 1-452); conditions: protein: recombinant; tags: N-terminal GST; dsDNA, one strand shown
# T1 sequence: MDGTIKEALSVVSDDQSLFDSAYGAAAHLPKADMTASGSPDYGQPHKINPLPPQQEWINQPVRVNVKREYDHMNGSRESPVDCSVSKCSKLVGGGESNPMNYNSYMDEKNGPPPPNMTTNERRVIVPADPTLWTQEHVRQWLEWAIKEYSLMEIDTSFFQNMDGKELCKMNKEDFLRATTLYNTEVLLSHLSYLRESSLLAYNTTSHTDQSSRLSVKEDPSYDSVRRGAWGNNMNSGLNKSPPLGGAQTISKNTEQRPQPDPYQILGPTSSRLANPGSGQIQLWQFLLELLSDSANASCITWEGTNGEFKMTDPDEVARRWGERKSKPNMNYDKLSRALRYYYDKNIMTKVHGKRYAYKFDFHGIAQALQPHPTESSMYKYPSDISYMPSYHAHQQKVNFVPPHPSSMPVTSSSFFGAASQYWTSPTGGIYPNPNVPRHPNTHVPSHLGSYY
# How it was run: (§1)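 The binding signal reported is, for every hexamer, its read frequency for a factor over its read frequency for the tag-only sample. Reads came from pools of yeast-expressed, GST-fused human transcription factors on glutathione beads, barcoded with DNA and mixed with that sample, which were incubated with 200 nmole of a random double-stranded 16-mer DNA library in Tris/NaCl/DTT/glycerol buffer at room temperature for 30 min. After washing, the pools were crosslinked with 0.1% formaldehyde, proximity-ligated with BsaI/T4 ligase for 1 h at 37 °C, PCR-amplified and sequenced on an Illumina NextSeq500.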
# ELK1 = biological target: T2, ELK1 (Homo sapiens, UniProt P19419 1-428); conditions: protein: recombinant; tags: N-terminal GST; dsDNA, one strand shown
# T2 sequence: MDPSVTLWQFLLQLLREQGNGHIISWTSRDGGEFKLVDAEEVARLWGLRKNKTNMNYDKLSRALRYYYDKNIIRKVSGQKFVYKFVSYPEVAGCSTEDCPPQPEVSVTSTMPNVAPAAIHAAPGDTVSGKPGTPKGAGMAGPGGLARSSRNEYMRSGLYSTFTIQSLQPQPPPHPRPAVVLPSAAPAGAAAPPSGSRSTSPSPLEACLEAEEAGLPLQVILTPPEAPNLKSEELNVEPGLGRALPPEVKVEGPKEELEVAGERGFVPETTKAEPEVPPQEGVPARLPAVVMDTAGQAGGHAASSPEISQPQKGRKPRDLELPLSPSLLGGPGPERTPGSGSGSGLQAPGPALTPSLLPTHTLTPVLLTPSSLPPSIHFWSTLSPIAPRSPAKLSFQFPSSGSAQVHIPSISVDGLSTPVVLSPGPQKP
# How it was run: as §1
# GABPA = biological target: T3, GABPA (Homo sapiens, UniProt Q06546 1-454); conditions: protein: recombinant; tags: N-terminal GST; dsDNA, one strand shown
# T3 sequence: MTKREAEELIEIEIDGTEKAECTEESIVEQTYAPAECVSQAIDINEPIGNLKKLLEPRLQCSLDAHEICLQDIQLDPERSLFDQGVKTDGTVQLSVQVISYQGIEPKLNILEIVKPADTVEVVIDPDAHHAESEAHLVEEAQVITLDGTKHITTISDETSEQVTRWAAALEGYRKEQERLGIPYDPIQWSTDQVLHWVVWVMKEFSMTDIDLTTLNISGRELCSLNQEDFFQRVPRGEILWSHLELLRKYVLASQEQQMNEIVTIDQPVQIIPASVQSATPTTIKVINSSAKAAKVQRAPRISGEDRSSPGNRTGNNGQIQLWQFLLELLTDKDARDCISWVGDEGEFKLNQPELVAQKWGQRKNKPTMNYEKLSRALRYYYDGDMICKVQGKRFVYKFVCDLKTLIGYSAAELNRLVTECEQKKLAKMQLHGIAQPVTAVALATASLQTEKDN
# How it was run: as §1
# ERG = biological target: T4, ERG (Homo sapiens, UniProt P11308 1-479); conditions: protein: recombinant; tags: N-terminal GST; dsDNA, one strand shown
# T4 sequence: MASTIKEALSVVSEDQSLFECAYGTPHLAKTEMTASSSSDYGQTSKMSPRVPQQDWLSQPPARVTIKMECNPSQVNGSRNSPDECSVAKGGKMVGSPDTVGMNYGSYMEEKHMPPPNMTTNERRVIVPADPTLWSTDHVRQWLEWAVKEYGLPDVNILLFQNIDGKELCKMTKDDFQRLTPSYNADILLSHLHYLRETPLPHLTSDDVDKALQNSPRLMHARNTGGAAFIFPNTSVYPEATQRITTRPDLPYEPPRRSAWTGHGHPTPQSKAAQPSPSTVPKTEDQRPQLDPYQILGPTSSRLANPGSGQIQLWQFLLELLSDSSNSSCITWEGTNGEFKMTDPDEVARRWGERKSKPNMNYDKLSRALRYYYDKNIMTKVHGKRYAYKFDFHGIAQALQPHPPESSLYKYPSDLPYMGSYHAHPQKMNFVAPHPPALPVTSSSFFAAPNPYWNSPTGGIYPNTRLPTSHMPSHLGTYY
# How it was run: as §1
# ELF1 = ELF1 (Homo sapiens, UniProt P32519 1-619); conditions: protein: recombinant; tags: N-terminal GST; dsDNA, one strand shown
# How it was run: as §1
# EHF = biological target: T5, EHF (Homo sapiens, UniProt Q9NZC4 1-300); conditions: protein: recombinant; tags: N-terminal GST; dsDNA, one strand shown
# T5 sequence: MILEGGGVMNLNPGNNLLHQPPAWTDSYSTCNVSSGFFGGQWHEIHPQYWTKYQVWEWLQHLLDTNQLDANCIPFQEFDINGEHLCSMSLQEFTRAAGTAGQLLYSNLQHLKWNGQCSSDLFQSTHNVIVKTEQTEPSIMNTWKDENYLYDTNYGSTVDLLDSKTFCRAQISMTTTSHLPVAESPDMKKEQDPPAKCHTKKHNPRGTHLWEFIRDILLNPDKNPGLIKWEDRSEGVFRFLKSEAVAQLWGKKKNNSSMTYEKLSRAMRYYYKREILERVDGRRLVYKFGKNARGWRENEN
# How it was run: as §1
# SPI1 = SPI1 (Homo sapiens, UniProt P17947 1-270); conditions: protein: recombinant; tags: N-terminal GST; dsDNA, one strand shown
# How it was run: as §1
# SPIB = SPIB (Homo sapiens, UniProt Q01892 1-262); conditions: protein: recombinant; tags: N-terminal GST; dsDNA, one strand shown
# How it was run: as §1
# ELK3 = biological target: T6, ELK3 (Homo sapiens, UniProt P41970 1-407); conditions: protein: recombinant; tags: N-terminal GST; dsDNA, one strand shown
# T6 sequence: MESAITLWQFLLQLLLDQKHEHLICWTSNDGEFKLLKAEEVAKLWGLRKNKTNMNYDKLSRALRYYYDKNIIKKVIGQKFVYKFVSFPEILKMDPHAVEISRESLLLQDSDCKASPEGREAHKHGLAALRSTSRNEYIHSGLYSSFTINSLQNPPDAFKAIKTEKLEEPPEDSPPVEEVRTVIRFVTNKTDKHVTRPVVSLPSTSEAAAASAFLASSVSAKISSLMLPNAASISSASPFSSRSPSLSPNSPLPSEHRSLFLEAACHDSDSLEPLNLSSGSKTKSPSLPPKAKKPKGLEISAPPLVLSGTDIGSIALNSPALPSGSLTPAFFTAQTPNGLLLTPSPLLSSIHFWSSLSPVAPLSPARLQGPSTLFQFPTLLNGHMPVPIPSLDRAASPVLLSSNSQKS
# How it was run: as §1
# FEV = biological target: T7, FEV (Homo sapiens, UniProt Q99581 1-238); conditions: protein: recombinant; tags: N-terminal GST; dsDNA, one strand shown
# T7 sequence: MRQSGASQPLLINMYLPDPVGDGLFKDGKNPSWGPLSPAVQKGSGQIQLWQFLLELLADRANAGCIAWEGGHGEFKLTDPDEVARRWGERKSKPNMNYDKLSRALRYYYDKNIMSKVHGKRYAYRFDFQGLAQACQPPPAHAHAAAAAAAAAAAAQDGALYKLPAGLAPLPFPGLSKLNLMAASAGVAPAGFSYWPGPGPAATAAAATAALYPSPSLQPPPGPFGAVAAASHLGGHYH
# How it was run: as §1
# ETV5 = ETV5 (Homo sapiens, UniProt P41161 1-510); conditions: protein: recombinant; tags: N-terminal GST; dsDNA, one strand shown
# How it was run: as §1
# HSF1 = HSF1 (Homo sapiens, UniProt Q00613 1-529); conditions: protein: recombinant; tags: N-terminal GST; chain copies: 3; dsDNA, one strand shown
# How it was run: as §1
# SPIC = biological target: T8, SPIC (Homo sapiens, UniProt Q8N5J4 1-248); conditions: protein: recombinant; tags: N-terminal GST; dsDNA, one strand shown
# T8 sequence: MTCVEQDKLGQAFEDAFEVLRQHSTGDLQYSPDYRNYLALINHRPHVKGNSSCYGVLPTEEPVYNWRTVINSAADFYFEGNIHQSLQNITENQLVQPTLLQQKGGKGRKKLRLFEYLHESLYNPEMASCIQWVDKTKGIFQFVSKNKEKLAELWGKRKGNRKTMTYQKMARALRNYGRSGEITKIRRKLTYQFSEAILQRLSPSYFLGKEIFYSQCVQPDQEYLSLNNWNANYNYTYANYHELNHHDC
# How it was run: as §1
# ELF4 = ELF4 (Homo sapiens, UniProt Q99607 1-663); conditions: protein: recombinant; tags: N-terminal GST; dsDNA, one strand shown
# How it was run: as §1
# ELK4 = biological target: T9, ELK4 (Homo sapiens, UniProt P28324-2 1-405); conditions: protein: recombinant; tags: N-terminal GST; dsDNA, one strand shown
# T9 sequence: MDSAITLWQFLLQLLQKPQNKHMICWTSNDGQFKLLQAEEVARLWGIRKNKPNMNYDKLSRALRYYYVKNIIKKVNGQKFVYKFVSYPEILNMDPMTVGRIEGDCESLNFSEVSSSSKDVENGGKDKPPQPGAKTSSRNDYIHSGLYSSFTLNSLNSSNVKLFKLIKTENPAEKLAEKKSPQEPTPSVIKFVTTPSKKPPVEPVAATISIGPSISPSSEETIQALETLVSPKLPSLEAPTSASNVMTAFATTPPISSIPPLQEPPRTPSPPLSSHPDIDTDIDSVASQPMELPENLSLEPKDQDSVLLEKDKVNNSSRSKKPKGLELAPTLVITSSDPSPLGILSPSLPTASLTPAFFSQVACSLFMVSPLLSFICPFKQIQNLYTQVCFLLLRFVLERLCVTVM
# How it was run: as §1
# ETV2 = biological target: T10, ETV2 (Homo sapiens, UniProt O00321 1-342); conditions: protein: recombinant; tags: N-terminal GST; dsDNA, one strand shown
# T10 sequence: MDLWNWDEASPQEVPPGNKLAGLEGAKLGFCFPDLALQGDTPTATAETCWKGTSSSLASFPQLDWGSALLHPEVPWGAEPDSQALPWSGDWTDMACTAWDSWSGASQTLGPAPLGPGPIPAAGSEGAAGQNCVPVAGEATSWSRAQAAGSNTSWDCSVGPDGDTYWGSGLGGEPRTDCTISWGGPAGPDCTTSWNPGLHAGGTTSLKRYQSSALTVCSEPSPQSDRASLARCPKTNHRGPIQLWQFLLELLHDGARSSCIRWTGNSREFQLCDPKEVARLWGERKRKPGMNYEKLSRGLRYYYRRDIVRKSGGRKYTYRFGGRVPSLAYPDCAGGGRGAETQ
# How it was run: as §1
# ELF3 = biological target: T11, ELF3 (Homo sapiens, UniProt P78545 1-371); conditions: protein: recombinant; tags: N-terminal GST; dsDNA, one strand shown
# T11 sequence: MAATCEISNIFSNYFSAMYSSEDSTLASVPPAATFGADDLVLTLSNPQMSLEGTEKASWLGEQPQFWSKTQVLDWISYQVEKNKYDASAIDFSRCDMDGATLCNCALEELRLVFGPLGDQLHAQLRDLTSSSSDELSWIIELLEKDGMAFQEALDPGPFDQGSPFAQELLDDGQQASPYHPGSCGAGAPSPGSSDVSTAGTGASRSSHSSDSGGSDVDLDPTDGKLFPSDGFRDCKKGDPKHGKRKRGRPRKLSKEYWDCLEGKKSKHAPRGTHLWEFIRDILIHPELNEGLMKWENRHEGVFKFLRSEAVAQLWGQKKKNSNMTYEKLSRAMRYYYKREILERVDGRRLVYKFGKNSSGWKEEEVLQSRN
# How it was run: as §1
# CRX = CRX (Homo sapiens, UniProt O43186 1-299); conditions: protein: recombinant; tags: N-terminal GST; dsDNA, one strand shown
# How it was run: as §1
# ETV1 = ETV1 (Homo sapiens, UniProt P50549 1-477); conditions: protein: recombinant; tags: N-terminal GST; dsDNA, one strand shown
# How it was run: as §1
# HSF1, sequence (Q00613 whole entry): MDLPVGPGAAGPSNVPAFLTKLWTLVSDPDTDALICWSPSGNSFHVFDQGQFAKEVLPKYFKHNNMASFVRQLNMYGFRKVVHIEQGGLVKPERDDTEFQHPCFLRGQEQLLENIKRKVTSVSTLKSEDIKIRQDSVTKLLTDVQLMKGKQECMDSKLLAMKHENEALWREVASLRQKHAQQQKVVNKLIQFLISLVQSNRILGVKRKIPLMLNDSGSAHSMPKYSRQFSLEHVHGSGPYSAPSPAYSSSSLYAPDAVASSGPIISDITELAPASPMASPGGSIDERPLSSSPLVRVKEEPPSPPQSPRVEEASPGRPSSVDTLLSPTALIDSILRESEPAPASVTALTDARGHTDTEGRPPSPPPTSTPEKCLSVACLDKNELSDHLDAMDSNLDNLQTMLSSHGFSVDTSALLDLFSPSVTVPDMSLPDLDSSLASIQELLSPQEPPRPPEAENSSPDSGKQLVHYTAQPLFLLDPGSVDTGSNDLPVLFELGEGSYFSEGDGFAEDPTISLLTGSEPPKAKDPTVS
# ETV1, sequence (P50549 whole entry): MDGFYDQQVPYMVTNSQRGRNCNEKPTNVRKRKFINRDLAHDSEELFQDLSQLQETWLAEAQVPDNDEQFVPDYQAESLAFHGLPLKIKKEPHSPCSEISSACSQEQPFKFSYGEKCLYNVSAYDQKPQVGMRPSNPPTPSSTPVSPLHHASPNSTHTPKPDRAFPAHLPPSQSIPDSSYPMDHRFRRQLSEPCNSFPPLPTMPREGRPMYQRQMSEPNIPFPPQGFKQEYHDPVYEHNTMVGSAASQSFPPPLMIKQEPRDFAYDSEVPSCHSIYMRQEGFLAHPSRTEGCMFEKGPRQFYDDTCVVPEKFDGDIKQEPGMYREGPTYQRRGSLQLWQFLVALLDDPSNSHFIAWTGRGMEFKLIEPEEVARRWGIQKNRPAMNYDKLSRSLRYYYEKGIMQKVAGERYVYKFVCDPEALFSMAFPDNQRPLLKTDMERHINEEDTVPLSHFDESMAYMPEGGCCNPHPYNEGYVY
# SPIB, sequence (Q01892 whole entry): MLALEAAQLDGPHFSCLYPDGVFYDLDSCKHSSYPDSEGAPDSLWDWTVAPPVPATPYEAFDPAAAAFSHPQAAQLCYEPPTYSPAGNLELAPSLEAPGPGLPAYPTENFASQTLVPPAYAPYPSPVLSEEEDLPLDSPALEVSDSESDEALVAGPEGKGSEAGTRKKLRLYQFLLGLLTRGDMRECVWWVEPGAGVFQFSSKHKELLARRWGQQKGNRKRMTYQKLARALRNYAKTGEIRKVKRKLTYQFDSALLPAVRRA
# CRX, sequence (O43186 whole entry): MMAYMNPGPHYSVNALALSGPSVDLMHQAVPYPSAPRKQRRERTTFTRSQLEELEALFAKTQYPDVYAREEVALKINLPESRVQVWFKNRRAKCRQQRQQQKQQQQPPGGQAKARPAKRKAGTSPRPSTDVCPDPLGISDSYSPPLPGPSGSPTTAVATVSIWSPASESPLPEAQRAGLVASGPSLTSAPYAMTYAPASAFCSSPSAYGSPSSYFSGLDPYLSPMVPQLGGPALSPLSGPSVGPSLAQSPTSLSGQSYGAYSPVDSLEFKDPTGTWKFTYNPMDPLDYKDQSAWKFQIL
# ETV5, sequence (P41161 whole entry): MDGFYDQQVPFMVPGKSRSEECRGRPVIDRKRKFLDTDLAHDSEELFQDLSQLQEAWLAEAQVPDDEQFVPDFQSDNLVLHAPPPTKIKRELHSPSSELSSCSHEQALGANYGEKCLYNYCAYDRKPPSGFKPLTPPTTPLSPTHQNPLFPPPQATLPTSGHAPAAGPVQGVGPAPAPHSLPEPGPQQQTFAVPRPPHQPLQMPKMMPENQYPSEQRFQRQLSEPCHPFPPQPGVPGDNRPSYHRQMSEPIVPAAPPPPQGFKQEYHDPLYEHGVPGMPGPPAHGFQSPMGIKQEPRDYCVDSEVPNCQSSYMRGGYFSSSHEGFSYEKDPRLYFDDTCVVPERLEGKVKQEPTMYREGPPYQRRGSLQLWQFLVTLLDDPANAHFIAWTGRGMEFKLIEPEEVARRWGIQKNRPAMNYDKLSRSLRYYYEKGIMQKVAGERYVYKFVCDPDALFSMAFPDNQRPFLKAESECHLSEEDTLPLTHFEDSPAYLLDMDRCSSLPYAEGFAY
# ELF1, sequence (P32519 whole entry): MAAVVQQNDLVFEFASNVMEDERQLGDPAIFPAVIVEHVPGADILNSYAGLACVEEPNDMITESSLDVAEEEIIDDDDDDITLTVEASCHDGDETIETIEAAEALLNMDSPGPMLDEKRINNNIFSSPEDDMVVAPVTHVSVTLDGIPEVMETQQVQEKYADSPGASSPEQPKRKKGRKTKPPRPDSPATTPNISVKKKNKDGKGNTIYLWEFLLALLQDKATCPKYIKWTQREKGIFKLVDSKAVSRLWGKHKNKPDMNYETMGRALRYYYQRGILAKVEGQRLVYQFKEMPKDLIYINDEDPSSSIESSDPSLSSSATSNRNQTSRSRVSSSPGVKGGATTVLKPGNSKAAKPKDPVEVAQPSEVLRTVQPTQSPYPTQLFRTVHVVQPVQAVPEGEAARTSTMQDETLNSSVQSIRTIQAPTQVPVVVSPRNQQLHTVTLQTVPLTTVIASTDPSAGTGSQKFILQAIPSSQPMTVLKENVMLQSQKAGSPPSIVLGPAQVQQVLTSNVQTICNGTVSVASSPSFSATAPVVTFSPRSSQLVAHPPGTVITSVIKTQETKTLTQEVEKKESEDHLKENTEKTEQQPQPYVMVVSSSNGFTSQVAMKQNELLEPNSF
# ELF4, sequence (Q99607 whole entry): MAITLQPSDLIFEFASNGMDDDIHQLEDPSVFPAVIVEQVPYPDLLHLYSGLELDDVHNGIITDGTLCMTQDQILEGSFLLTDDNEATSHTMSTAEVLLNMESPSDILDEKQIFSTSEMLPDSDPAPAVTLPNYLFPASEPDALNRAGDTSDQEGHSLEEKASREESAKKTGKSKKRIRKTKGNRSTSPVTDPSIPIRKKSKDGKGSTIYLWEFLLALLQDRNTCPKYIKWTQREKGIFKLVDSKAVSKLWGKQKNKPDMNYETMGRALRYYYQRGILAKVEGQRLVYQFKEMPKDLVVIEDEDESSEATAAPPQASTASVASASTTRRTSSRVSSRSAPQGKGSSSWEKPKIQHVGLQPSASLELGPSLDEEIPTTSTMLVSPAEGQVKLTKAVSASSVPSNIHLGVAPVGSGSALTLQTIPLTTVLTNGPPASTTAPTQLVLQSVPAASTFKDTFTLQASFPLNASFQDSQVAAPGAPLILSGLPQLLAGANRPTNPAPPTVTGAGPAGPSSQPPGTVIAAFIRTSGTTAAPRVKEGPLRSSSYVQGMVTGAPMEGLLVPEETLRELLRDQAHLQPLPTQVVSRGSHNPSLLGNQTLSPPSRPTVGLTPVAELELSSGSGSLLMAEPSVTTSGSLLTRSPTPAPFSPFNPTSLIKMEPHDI
sequence,measurement,setting,value
ATGCAT,binding signal,FLI1,"1.21 fold enrichment (6-mer frequency, TF over GST control)"
same,binding signal,ELK1,"1.21 fold enrichment (6-mer frequency, TF over GST control)"
same,binding signal,GABPA,"1.22 fold enrichment (6-mer frequency, TF over GST control)"
same,binding signal,ERG,"1.16 fold enrichment (6-mer frequency, TF over GST control)"
same,binding signal,ELF1,"1.16 fold enrichment (6-mer frequency, TF over GST control)"
same,binding signal,EHF,"1.22 fold enrichment (6-mer frequency, TF over GST control)"
same,binding signal,SPI1,"1.18 fold enrichment (6-mer frequency, TF over GST control)"
same,binding signal,SPIB,"1.19 fold enrichment (6-mer frequency, TF over GST control)"
same,binding signal,ELK3,"1.29 fold enrichment (6-mer frequency, TF over GST control)"
same,binding signal,FEV,"1.18 fold enrichment (6-mer frequency, TF over GST control)"
same,binding signal,ETV5,"1.19 fold enrichment (6-mer frequency, TF over GST control)"
same,binding signal,HSF1,"1 fold enrichment (6-mer frequency, TF over GST control)"
same,binding signal,SPIC,"1.31 fold enrichment (6-mer frequency, TF over GST control)"
same,binding signal,ELF4,"1.28 fold enrichment (6-mer frequency, TF over GST control)"
same,binding signal,ELK4,"1.11 fold enrichment (6-mer frequency, TF over GST control)"
same,binding signal,ETV2,"1.27 fold enrichment (6-mer frequency, TF over GST control)"
same,binding signal,ELF3,"1.07 fold enrichment (6-mer frequency, TF over GST control)"
same,binding signal,CRX,"1.05 fold enrichment (6-mer frequency, TF over GST control)"
same,binding signal,ETV1,"1.15 fold enrichment (6-mer frequency, TF over GST control)"
